“And” between values parts separate entries of the source, which are not always exact repeats. Equal entries are not always repeated. A structure can be active in one record and inactive in another. The source made the active and inactive calls. The calls were made as follows: active = hit-call score of the fitted dose curve at least 0.9, where 1 is the maximum; inactive = score below 0.9.
assay: IUF_NPC2b_neuronal_migration_120hr: Leibniz Research Institute for Environmental Medicine (IUF) 120-hour Neural Progenitor Cell Migration Assay for Neuron Migration (NPC2b) (AID 2284300)
Experimental: IUF_NPC2-5 is a cell-based, multiplexed assay that uses hNPC, a human primary neural progenitor cells, with measurements taken at 72 or 120 hours after chemical dosing in a 96-well plate. Human neural progenitor cells (hNPC) are generated from human fetal brain cortex at gestational week (GW) 16-19. In the neural progenitor cell migration and differentiation assay (NPC2-5), hNPCs grown as spheres are plated on an extracellular matrix and migrate and differentiate out of the sphere core. The processes radial glia migration, neuronal and oligodendrocyte migration as well as neuronal differentiation, neuronal morphology and oligodendrocyte differentiation are studied using automated phase contrast imaging and automated fluorescence imaging in combination with high content image analysis. In parallel, the cell viability is assessed using an alamar blue viability assay and the cytotoxicity using a lactate dehydrogenase dependent membrane integrity assay.IUF_NPC2b_neuronal_migration_120hr is one of 12 assay components measured from the IUF_NPC2-5 assay. Neuronal migration distance at 120 hr is the mean distance of all neurons from the edge of the sphere core to each individual neuron (see IUF_NPC3_neuronal_differentiation_120hr). Neuronal migration is normalized to radial glia migration distance at 120 hr.Data from the IUF_NPC2b_neuronal_migration_120hr component was analyzed at the endpoint IUF_NPC2b_neuronal_migration_120hr in the positive analysis fitting direction relative to DMSO as the negative control and baseline of activity. Using a type of migration reporter, gain or loss-of-signal activity can be used to understand developmental effects.
Culture protocol: After the cell expansion period the cells are cultured for up to four weeks in which they are passaged every week as described in 3.6. Between one to three days after passaging spheres at a size of 0.3 mm are picked for the test method. For the assessment of neural progenitor cell migration and differentiation, the spheres are plated on poly-D-lysine/laminin coated 96-well flat bottom plates in differentiation medium (N2) to initiate migration and differentiation. Thereby one 0.3 mm big sphere is plated in the middle of a well. The differentiation medium consists of DMEM and Ham's F12 at a ratio of 3 to 1 supplemented with 1% N2 and 1% penicillin and streptomycin. Within 5 days NPCs radially migrate out of the sphere core and differentiate into radial glia cells (nestin positive), neurons (TUBB3 positive), oligodendrocytes (O4 positive) and astrocytes (GFAP positive). Cultivation during the test method is performed at 37C and 5% CO2 at a ph of 7.2-7.6.Exposure: 0.3 mm big hNPC are plated in the already prepared test conditions. Exposure starts at day 0 of differentiation and is continued over five days of differentiation until the experiment is terminated. Cells are fed with fresh medium at day 3 of differentiation. Therefore, half of the test condition solution (e.g. solvent control or compound dilution) is replaced by freshly prepared test condition solution.Test Method: Migration distance and cytotoxicity is determined after 72 hours based on brightfield images of each well. The assay is terminated by the assessment of cell viability and cytotoxicity as well as cell fixation after 120 h. Immunocytochemistry is performed for Hoechst positive nuclei, TUBB3 positive neurons and O4 positive oligodendrocytes. On the ICC images, migration after 120 hours, neuronal and oligodendrocyte number, neuronal morphology and neuron/oligodendrocyte specific migration is assessed. immunocytochemical staining (ICC) generates an image for each sphere. The plates are scanned using an automated high content imaging device and all nuclei and their positions are determined automatically based on their intensity and size. Images are imported to the Omnisphero software to run the image analysis that measures the following endpoints. […]

Structure (SMILES)	outcome	AC50
CCOP(=S)(OCC)Oc1cc(C)nc(C(C)C)n1	inactive	–
CC(C)N(C(=O)SCC(Cl)=C(Cl)Cl)C(C)C	inactive	–
COP(=O)(OC)C(O)C(Cl)(Cl)Cl (stereo not given)	inactive	–
CSC1=N[C@@](C)(c2ccccc2)C(=O)N1Nc1ccccc1	inactive	–
CN(C)[C@@H]1C(=O)C(C(N)=O)=C(O)[C@@]2(O)C(=O)C3=C(O)c4c(O)cccc4[C@@](C)(O)[C@H]3[C@H](O)[C@@H]12	–	38.7 µM (active)
CC(=NC#N)N(C)Cc1ccc(Cl)nc1	inactive	–
COP(=O)(NC(C)=O)SC (stereo not given)	inactive	–
CCOP(=O)(NC(C)C)Oc1ccc(SC)c(C)c1 (stereo not given)	inactive	–
C=C(C)[C@H]1Cc2c(ccc3c2O[C@@H]2COc4cc(OC)c(OC)cc4[C@@H]2C3=O)O1	inactive	0.00958 µM (active)
CON=C(C(=O)OC)c1ccccc1CON=C(C)c1cccc(C(F)(F)F)c1	inactive	–
CCOC(=O)CC(SP(=O)(OC)OC)C(=O)OCC (stereo not given)	inactive	–
CCCSP(=O)(OCC)SCCC	inactive	–
O=[N+]([O-])c1cc(C(F)(F)F)c(Cl)c([N+](=O)[O-])c1Nc1ncc(C(F)(F)F)cc1Cl	–	0.796 µM (active)
CCOP(=O)(OCC)Oc1cc(C)nc(C(C)C)n1	inactive	–
CC[C@H](C)[C@H]1O[C@]2(C=C[C@@H]1C)C[C@@H]1C[C@@H](C/C=C(\C)[C@@H](O[C@H]3C[C@H](OC)[C@@H](O[C@H]4C[C@H](OC)[C@@H](NC)[C@H](C)O4)[C@H](C)O3)[C@@H](C)/C=C/C=C3\CO[C@@H]4[C@H](O)C(C)=C[C@@H](C(=O)O1)[C@]34O)O2	–	1.07 µM (active) and 3.32 µM (active)
CC1=NNC(=O)N(/N=C/c2cccnc2)C1	inactive	–
C[N+]1(C)CCCCC1	inactive	–
CCOP(=S)(OCC)OC(Cl)C(Cl)(Cl)Cl (stereo not given)	inactive	–
S=C1NCCN1	inactive	–
CN1COCN(Cc2cnc(Cl)s2)C1=N[N+](=O)[O-]	inactive	–
CCOP(=S)(Oc1cnc(C(C)(C)C)nc1)OC(C)C (stereo not given)	inactive	–
COP(=O)(OC)OC(Br)C(Cl)(Cl)Br (stereo not given)	–	38.1 µM (active)
CCCCSP(=O)(SCCCC)SCCCC	inactive	–
CCOP(=S)(OCC)SCCSCC	inactive	–

Source: PubChem BioAssay (EPA / NIEHS)
